Results as given in PubChem BioAssay AID651793 (National Center for Advancing Translational Sciences (NCATS), 2012).
Records with an inconclusive call do not appear. A number with no mark means an inactive call. The source made the active and inactive calls. Calls follow the shape of the dose curve; as a rule, active = well fitted inhibition curve with a large enough effect; inconclusive = small, poorly fitted or top-dose-only effect; inactive = flat fitted curve, though single readings scatter.

Test: InCell qHTS Assay for Inhibitors of the mTORC1 Signaling Pathway in WT MEF Cells: Hit Validation
Details: WT MEF phospho-rpS6 immunofluorescence, Acumen, 24 h; series mostly up to 38.3 µM; activity change, negative = inhibition: at the top concentration
Text: The mammalian target of rapamycin (mTOR) is an intracellular serine/threonine kinase Aberrant regulation of mTOR signaling plays a causative role in a number of human diseases, including cancer, benign tumors such as lymphangioleiomyomatosis (LAM) and Tuberous Sclerosis Complex (TSC), and metabolic diseases such as diabetes and obesity. This project aims to identify inhibitors of ribosomal protein S6 (rpS6) phosphorylation. The phosphorylation of rpS6 is a key event downstream of mTOR activation. The assay uses a phospho-specific antibody of phospho-rpS6 to detect inhibitors of mTOR activation. Mutations in the Tsc1 and Tsc2 genes are the underlying genetic lesions responsible for TSC, causing constitutive activation of the mTORC1 pathway and leading to profound effects on cell metabolism. Aberrant metabolism in cancer has recently received significant attention as a target to develop therapeutic agents in the treatment of cancer.1 As Tsc2-/- cells have lost the ability to respond to energy and growth factor deprivation, these cells are unable to properly down regulate cellular biosynthetic processes in response to metabolic stress, and are thus extremely sensitive to glucose deprivation-induced death.2 A central goal of this project is to explore the unique cell survival and metabolic properties of cells with Tsc1 or Tsc2 by screening for compounds that selectively target the Tsc2-/- MEFs by screening both Tsc2-/- and WT MEF cell lines. We hope to better understand these aspects of TSC physiology in order to exploit them for therapeutic benefit. NIH Molecular Libraries Probe Production Centers Network [MLPCN] NIH Chemical Genomics Center [NCGC] MLPCN Grant: NS059428 Assay Submitter (PI): Blenis, John; Harvard University
For quantitative high throughput analysis of mTORC1 signaling, we developed a cell-based assay for immuno-fluorescence based detection of rpS6 phosphorylation on the Acumen Explorer that will be used a platform for the primary small molecule screen. Mouse embryonic fibroblasts (MEFs) are cultured in 1536-well plates using DMEM + 10% FBS. Twenty-four hrs after plating, test compounds (solubilized in DMSO) are delivered and incubated with the cells for 24 hrs at 37 degree Celsius. Following the incubation, media with compound is aspirated and the cells are fixed in 4% paraformaldehyde (PFA) containing PBS + 0.2% TX-100. Next, PFA is aspirated, cells are washed two times with PBS plus 0.2% TX-100 and the cells are blocked for 1 hr at room temperature (blocking buffer: LiCOR Blocking Buffer plus 0.2% TX-100). This is followed by aspiration and staining with Alexa-488 conjugated-phospho-rpS6 Ser235/236 antibody for 2 hours at room temperature (Cell Signaling Technology # 4803, 1:50 dilution in blocking buffer). Cells are washed two times with PBS plus 0.2% TX-100, and stained with 10 uM propidium iodide (PI) for 20-25 minutes for cell number measurement (1:500 dilution of Hoescht staining is also added for IN Cell imaging). The plates are scanned on the Acumen Explorer laser scanning instrument (TTP Labtech) using the 488nm laser for simultaneous excitation of the Alexa-488 and PI. The fluorescence emission from the Alexa-488 conjugated rpS6 phospho-235/236 antibody staining is selected using a […] band pass filter. Fluorescence emission from the PI stain is selected using a 575-640 nm band pass filter. The normalized phospho-S6 staining is calculated as the ratio of the integrated Alexa 488 intensity divided by the integrated PI intensity for the single concentration rapamycin control (7.5 nM) and DMSO columns. […] Inhibition of the pathway is defined based on the normalized phospho-S6 intensity in rapamycin treated cells. […]

Structure (SMILES)	activity change, negative = inhibition [%]	Potency
COc1cc(Nc2nc(-c3ccc(OC)c(OC)c3)nc3ccccc23)cc(OC)c1	0.662	
CCOc1ccc(C2CC(=O)c3c([nH]c(C(=O)OCc4ccccc4)c3C)C2)cc1 (configuration not stated)	-1.88	
COc1ccc(OC)c(C2CC(=O)c3c([nH]c(C(=O)OCc4ccc(C)cc4)c3C)C2)c1 (configuration not stated)	0.434	
CCN1CCN(c2cc(C)c3cc(NC(=O)/C=C/c4ccc(C)cc4)ccc3n2)CC1	-0.932	
Cc1c(C(=O)OCCOc2ccccc2)[nH]c2c1C(=O)CC(c1ccccc1Cl)C2 (configuration not stated)	2.04	
COc1ccc(Nc2c3c(nc4ccc(NC(=O)/C=C/c5cccc(OC)c5OC)cc24)CCCC3)cc1OC		8.95 µM (active)
CCN1CCN(c2cc(C)c3cc(NC(=O)/C=C/c4ccc(OCCC(C)C)cc4)ccc3n2)CC1		3.18 µM (active)
COc1ccc(/C=C/C(=O)Nc2ccc3nc4c(c(Nc5ccc(OC)c(OC)c5)c3c2)CCCC4)cc1		11.3 µM (active)
CCN1CCN(c2cc(C)c3cc(NC(=O)c4cccc(Cl)c4)ccc3n2)CC1	2.04	
COc1ccccc1Nc1c2c(nc3ccc(NC(=O)c4ccc(N(C)C)cc4)cc13)CCCC2		5.65 µM (active)
O=C1CC(c2ccccc2)Cc2[nH]c(=O)c(-c3nc(-c4cccc(Cl)c4)cs3)cc21 (configuration not stated)	-4.76	
O=C1CC(c2ccccc2)Cc2[nH]c(=O)c(-c3nc(-c4ccc(Cl)cc4)cs3)cc21 (configuration not stated)	-11.7	
CCCOc1ccc(C(=O)Nc2ccc(NC(=O)c3ccccc3)c(C)c2)cc1		6.34 µM (active)
CCCOc1ccc(C(=O)Nc2ccc(NC(=O)c3ccccc3)c(Br)c2)cc1		10 µM (active)
CCN(CC)c1cc(C)c2cc(NC(=O)/C=C/c3cc(OC)c(OC)c(OC)c3)ccc2n1		22.5 µM (active)
Cc1cccc(Nc2nc(Nc3cccc(C)c3)nc(N3CCOCC3)n2)c1		20 µM (active)
C=CCNC1=C2C[C@@H](C)C[C@H](OC)[C@H](O)[C@@H](C)/C=C(\C)[C@H](OC(N)=O)[C@@H](OC)/C=C\C=C(/C)C(=O)NC(=CC1=O)C2=O		0.252 µM (active)
CCOc1ccc(Nc2nc(Nc3ccc(OCC)cc3)nc(N3CCOCC3)n2)cc1	-14	
COc1ccccc1Nc1c2c(nc3ccc(NC(=O)c4cccc(OC)c4OC)cc13)CCCC2		17.9 µM (active)
CCOc1ccc(/C=C/C(=O)Nc2ccc3nc(N(CC)CC)cc(C)c3c2)cc1OC		10 µM (active)
CCN1CCN(c2cc(C)c3cc(NC(=O)c4cc(OC)cc(OC)c4)ccc3n2)CC1	0.907	
COc1ccccc1Nc1c2c(nc3ccc(NC(=O)/C=C/c4cc(OC)c(OC)c(OC)c4)cc13)CCCC2		2.52 µM (active)
CCCCc1ccc(C(=O)Nc2ccc3nc(N4CCN(CC)CC4)cc(C)c3c2)cc1		8.95 µM (active)
Cc1cc(N2CCN(C)CC2)nc2ccc(NC(=O)c3ccc(C(C)(C)C)cc3)cc12		15.9 µM (active)
COc1cc(NC(=O)c2cccc(F)c2)ccc1NC(=O)c1cc2ccccc2o1		8.95 µM (active)
COc1cc(-c2nc3ncccn3c2Nc2ccc(C)cc2C)ccc1O	-17.7	
Cc1cc(N2CCCCC2)nc2ccc(NC(=O)/C=C/c3ccccc3OC(C)C)cc12	-15.8	
